Measured values from PubChem BioAssay (NCI).
This is part of a sample that, as a whole, favours compounds with a hit. Of some 79,000 tested, about 15% had one in any assay. Unmarked numbers belong to inactive results. Activity calls are given as the source filed them. Cut-off read from the data, not from the text of the source: active = growth inhibition above about 70%; inactive = the rest. Where a SMILES comes first, the peptide text is derived from it. [ ]: non-standard residue; d: D form. Ac5c = NC1(C(=O)O)CCCC1

Experiments:
[1] = NCI Yeast Anticancer Drug Screen. Data for the rad50 strain (AID 155);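 note: 0% = growth of vehicle-only cultures of the same strain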; details: S. cerevisiae rad50 strain growth inhibition; at 50.0 µM; hits give high values
How it was run: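 Cells are treated with compound, grown, and their growth is then scored against vehicle-only cultures of the same repair-deficient yeast strain.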

[2] = NCI Yeast Anticancer Drug Screen. Data for the mec2-1 strain (AID 157); details: S. cerevisiae mec2-1 strain, at 50.0 µM, hits give high values
How it was run: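 mec2-1 yeast strain, carrying an alteration in DNA damage repair or cell cycle control, was exposed to compounds; growth inhibition was measured relative to vehicle-treated controls.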

[3] = NCI Yeast Anticancer Drug Screen. Data for the sgs1 mgt1 strain (AID 161);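 note: 0% = growth of cultures given vehicle only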; details: S. cerevisiae sgs1 mgt1 strain, at 50.0 µM, hits give high values
How it was run: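 Percent growth inhibition was derived by comparing compound-exposed mutant yeast with vehicle-exposed cultures. The strain carries alterations in DNA damage repair.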

[4] = NCI Yeast Anticancer Drug Screen. Data for the cln2 rad14 strain (AID 165);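 note: 0% = growth equal to vehicle treated cultures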; details: S. cerevisiae cln2 rad14 strain, at 50.0 µM, hits give high values
How it was run: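 Yeast carrying cln2 and rad14 alterations (cell cycle control and DNA damage repair) were exposed to compounds. Growth inhibition was measured against vehicle-treated controls.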

[5] = NCI Yeast Anticancer Drug Screen. Data for the bub3 strain (AID 167); details: S. cerevisiae bub3 mutant strain, at 50.0 µM, hits give high values
How it was run: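 Part of a panel of yeast mutants defective in DNA damage repair or cell cycle regulation. Each strain is grown with compound, and inhibition is calculated relative to solvent-treated cultures.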

[6] = NCI Yeast Anticancer Drug Screen. Data for the mlh1 rad18 strain (AID 175); details: S. cerevisiae mlh1 rad18 strain growth inhibition; at 50.0 µM; hits give high values
How it was run: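 Growth inhibition of the yeast strain was measured after compound exposure and expressed relative to vehicle-treated controls. The strain carries defined defects in DNA damage repair.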

SMILES	growth inhibition [1] [%]	growth inhibition [2] [%]	growth inhibition [3] [%]	growth inhibition [4] [%]	growth inhibition [5] [%]	growth inhibition [6]
C1CCC2(CC1)SCCS2	2	-18.4	-1.9	-48.9	-9.4	-10.4%
COc1ccc(-c2ccccc2C(=O)O)cc1	-2.65	-14.8	5.8	-12.5	-7.2	8.1%
Cc1cnc(-c2ccccc2)o1	8.7	5.4	-4.8	3.9	0.9	-12.7%
COc1cc(Nc2cnc3ccc(C(F)(F)F)cc3n2)cc(OC)c1OC	-0.3	4.9	1.15	-0.8	-16.9	-3.5%
O=C1ON(c2ccccc2)C(c2ccc(OCc3ccccc3)cc2)N1c1ccccc1 (stereo not drawn)	42.6	14	11.8	4.35	27.5	26.8%
COc1ccc(N=Cc2ccc(N(CCC#N)S(=O)(=O)c3ccccc3)cc2C)cc1	-9.4	-10.8	5.5	13.4	-16.8	-10%
O=c1[nH]ncc(N/N=C(/C=C/c2ccc(C/C(=N/Nc3cn[nH]c(=O)c3Cl)c3ccccc3)cc2)c2ccccc2)c1Cl	30.1	8.8	33.2	-15.6	9.65	4%
COC(=O)CC1C(OC)OC23CCC1C2(C)CCC1C3CCC2CC(OC3CCCCO3)CCC21C (stereo not drawn)	19.1	1.15	9.55	12.6	3.2	18.3%
CC(=O)Oc1cc(OC(C)=O)c2c(c1)OC(c1ccc(OC(C)=O)c(OC(C)=O)c1)CC2=O (stereo not drawn)	21.4	3.8	18.3	3.95	3.85	28%
Cc1ccc(N=Nc2ccc(C)cc2NC(=O)Nc2cc([N+](=O)[O-])ccc2F)cc1	13.4	-16.1	-4.6	-5.9	-4.3	-5.4%
c1ccc(C2SCCCS2)cc1	33.2	5.25	17.8	18.4	-4.5	18.4%
Nc1ccc(COCCOCc2ccc(N)cc2)cc1	-4.35	1.7	-4.25	-5.6	2.8	17.4%
O=C1NC(N2CCOCC2)=N/C1=C\c1ccccc1O	-1.3	-26	-7.8	-8.65	16.1	81.2% (active)
c1ccc(N=C(c2ccccc2)c2ccccc2)cc1	9.25	-6.65	-6.05	-6.65	-7.65	26.3%
N#CC(CNC1CCCCC1)c1ccccc1 (stereo not drawn)	-9.35	-4.35	4.3	-32.7	15.1	10.7%
CNOCc1ccc(C(=O)NC(C)C)cc1	12.2	17.6	2.8	-30.9	11.7	17.5%
Cc1ccc2c(c1)-c1nc3nnnn3nc1C(C)(C)O2	21	6.8	34	-6.85	15.1	26.8%
Cc1ccccc1NN	29.1	7.05	-2.3	-2.6	4	7.6%
c1ccc2cc3ccccc3cc2c1	5.75	10.7	-18.5	-42.6	-0.85	3.7%

SMILES	growth inhibition [1] [%]	growth inhibition [2] [%]	growth inhibition [3] [%]	growth inhibition [4] [%]	growth inhibition [5] [%]	growth inhibition [6]
COC(=O)C1(NC(=O)C(C)NC(=O)C(CCCCN)NC(=O)C(CC(C)C)NC(C)=O)CCCC1 (stereo not drawn) (Ac-LKA[Ac5c]-OMe; configuration not given here)	3.1	4.7	13.8	-6.25	-7.8	8.05%
O=C(O)/C(=C/c1ccccc1)c1ccccc1	-9.3	-45	-30.3	-23.1	-33.5	26.8%
COc1cc(OC)c2nc(C)c3c(c2c1)SCC3	-0.5	-23.1	5.25	7.4	28.6	20%
COc1ccc(Br)cc1C=Nc1ccccc1	14.9	3.05	19.2	-8.05	9.05	4.85%
CC(C)C(=O)c1ccccc1Cl	2.85	-7.05	-2.45	-0.35	2.7	-8%
NC(N)=Nc1ccc(CC(N)C(=O)NCC(=O)C(CC(=O)O)c2ncc(NC(=O)C(F)(F)F)o2)cc1 (stereo not drawn)	-17.4	-1.75	-5.15	-4	-19.6	7.35%
Cc1ccc(S(=O)(=O)N(N)CCC#N)cc1	7.3	4.55	14.8	-24.1	-10.1	14.6%
Nc1cccc(C(F)(F)F)c1[N+](=O)[O-]	-8.25	-28	-22.4	-23.4	-25.9	18.1%
N#C/C1=C(\N)CCSSSC1	30.8	25.9	17.4	21.3	9.5	-0.2%
CC(OC(=O)CC(c1ccccc1)N1CCCCC1)c1ccccc1 (stereo not drawn)	64.7	1.3	41.1	5.3	57.5	33.9%
Fc1cccc(-c2nnc(-c3ccccc3)o2)c1	34.1	23.1	28.9	19.4	37.8	-1.65%
NC(CCc1ccc2c(c1)OCO2)C(=O)O (stereo not drawn)	5.35	-11.8	-3.55	-47	-5.8	22.9%
C/C(=N\NC(=O)c1ccncc1)c1cccc(Br)c1	12	13.9	5.35	6.6	5.35	11.8%
C=C(C)C1CC/C(C)=C/CC[C@]2(C)O[C@H]2CC/C(COC(C)=O)=C\[C@@H]1O (stereo partly drawn)	-7.9	-8.7	2.2	3.65	-18.6	-54.6%
CCOC(=O)N1CCN(P(=O)(c2ccccc2)N2CCN(C(=O)OCC)CC2)CC1	7.35	-28.4	1.85	-31.6	-0.75	9.85%
NC(CC1=CS(=O)(=O)c2ccc(Cl)cc21)C(=O)O (stereo not drawn)	18.4	19.3	4.45	-16.2	23.8	23.9%
O=S(=O)(c1ccccc1)N1CCCN(S(=O)(=O)c2ccccc2)CC1	-11.9	-0.45	2.15	3.1	3.35	0.7%
CCN(CC)c1ccc(N=Nc2ccc([N+](=O)[O-])cc2OC(=O)/C=C/c2ccccc2)c(OC(=O)/C=C/c2ccccc2)c1	-17.6	-47.9	-12.9	5.6	-32.5	-22.8%
CCCCC1C(=O)N=C2C=CC=CN2C1=O (stereo not drawn)	-2.15	-16.9	-5.75	3.5	-24.2	-7.4%
